According to ChEMBL document CHEMBL3433997, “St. Jude Leishmania screening dataset” (2016):

Key:
Assay type in all cases: functional
[1] = molecular target: Solute carrier family 2, facilitated glucose transporter member 1 (Homo sapiens) (UniProt P11166); assay: ST_JUDE_LEISH: Cytotoxicity at 2uM final concentration against transgenic Leishmania Mexicana promastigotes LmGLUT1 that are glucose transport deficient and complemented with the human glucose transporter GLUT1. Activity is measured by DNA content using SYBR green in vitro
[2] = molecular target: Hexose transporter 1 (Plasmodium falciparum) (UniProt O97467); assay: ST_JUDE_LEISH: Cytotoxicity at 2uM final concentration against transgenic Leishmania Mexicana promastigotes LmPfHT that are glucose transport deficient and complemented with the Plasmodium falciparum hexose transporter. Activity is measured by DNA content using SYBR green in vitro
[3] = molecular target: Glucose transporter (Leishmania mexicana) (UniProt O61059); assay: ST_JUDE_LEISH: Cytotoxicity at 2uM final concentration against transgenic Leishmania Mexicana promastigotes LmGT2 that are glucose transport deficient and complemented with the L. Mexicana glucose transporter 2. Activity is measured by DNA content using SYBR green in vitro

Sequence of Solute carrier family 2, facilitated glucose transporter member 1 (Homo sapiens) (P11166 whole entry): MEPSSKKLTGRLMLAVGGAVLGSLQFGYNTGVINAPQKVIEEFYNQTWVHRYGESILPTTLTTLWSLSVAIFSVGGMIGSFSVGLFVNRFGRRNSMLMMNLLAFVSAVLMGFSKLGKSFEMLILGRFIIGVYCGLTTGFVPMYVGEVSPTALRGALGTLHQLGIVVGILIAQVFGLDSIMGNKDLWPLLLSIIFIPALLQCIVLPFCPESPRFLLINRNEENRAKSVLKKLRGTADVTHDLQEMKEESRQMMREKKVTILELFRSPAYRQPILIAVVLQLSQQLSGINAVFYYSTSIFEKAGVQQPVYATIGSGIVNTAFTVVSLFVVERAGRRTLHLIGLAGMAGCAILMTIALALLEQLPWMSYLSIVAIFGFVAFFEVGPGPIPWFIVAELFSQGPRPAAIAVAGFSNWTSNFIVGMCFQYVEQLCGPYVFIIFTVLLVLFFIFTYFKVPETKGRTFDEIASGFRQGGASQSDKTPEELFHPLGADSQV

Compound	inhibition [1]	inhibition [2]	inhibition [3]
CN(C)CCCOc1c(C(C)(C)C)cc(-c2cc(C(C)(C)C)c(OCCCN(C)C)c(C(C)(C)C)c2)cc1C(C)(C)C	7.07%	4.77%	3.12%
COc1cccc(C2C(C(=O)Nc3ccccc3)=C(C)N=c3sc(=Cc4ccc(O)cc4)c(=O)n32)c1 (stereo not given)	19.2%	27.8%	16.8%
COc1ccc2ccccc2c1CCCCN1CCN(CC(c2ccc(F)cc2)N2CCN(C3CCCC3)CC2)CC1 (stereo not given)	2.16%	4.07%	1.41%
CCCCN(CCCC)Cc1cc(N(C)c2ccc([N+](=O)[O-])cn2)ccc1O	2.39%	-0.26%	1.69%
COc1ccc(C)c(Nc2ccnc(Nc3cccc(-c4nc5ccccc5[nH]4)c3)n2)c1	3.82%	1.79%	2.68%
Nc1nc(N)c2c(ccc3[nH]ccc32)n1	0.22%	2.46%	2.25%
CCCCCCN1CCN(Cc2cccc(NC(=O)c3cc4ccccc4s3)c2)CC1	2.76%	2.43%	2.42%
Cc1cc(N[C@@H](Cc2ccccc2)C(=O)NCCOc2ccccc2)nc(Nc2ccccc2)n1	6.08%	6.54%	2.62%
c1ccc(COc2ccc(COc3ccc(Cn4ccnc4)cc3)cc2)cc1	2.93%	2.15%	1.02%
COc1ccc(-c2cnc3ccc(NCc4ccc(F)cc4)nn23)cc1OC	4.06%	4.1%	1.96%
O=C(c1ccc(-c2cccc(-c3nc4cc(C(F)(F)F)ccc4[nH]3)c2)cc1)N1CCCCC1CN1CCC(O)C1 (stereo not given)	-0.47%	0.38%	0.17%
CCCC(CCC)n1ccc2c3c(N)nc(N)nc3ccc21	59.8%	70.1%	44.5%
Cc1cccc2nc(-c3ccc(-c4ccc(CNCc5ccc(CN)cc5)cc4)cc3)[nH]c12	7.89%	5.94%	2.77%
Nc1cccc(CNCc2cccc(-c3ccc(-c4nc5ccccc5[nH]4)cc3)c2)c1	-1.29%	-0.89%	-0.37%
COc1ccc(OCC(O)CN(Cc2ccccc2OC)C(=O)Nc2ccc(Br)cc2)cc1 (stereo not given)	6.41%	4.6%	1.1%
O=S(=O)(NCCN1CCCC1)c1ccc(-c2ccc(CNCc3ccccc3)cc2)cc1F	3.64%	3.01%	0.32%
CCCOc1ccc(CCNCCCCNCCc2ccc(OCCC)c3ccccc23)c2ccccc12	101%	99.1%	105%
CN1CCC(Oc2cc(CN3CC[C@H](NC(=O)c4ccc(Cl)c(Cl)c4)C3)ccc2I)C1 (stereo not given in full)	-0.57%	0.84%	2.33%
CCc1ccc(N2C(=O)C3C(Cc4ccc(OC(C)(C)C)cc4)NC4(C(=O)N(Cc5ccccc5)c5ccc(F)cc54)C3C2=O)cc1 (stereo not given)	0.6%	-0.02%	-1.06%
O=C(Cc1c[nH]cn1)Nc1cccc(-c2ccc(-c3nc4cc(C(F)(F)F)ccc4[nH]3)s2)c1	-5.22%	-3.59%	-0.81%
Cc1cc2nc(-c3ccc(C(=O)NCc4cccc(F)c4)cc3)[nH]c2cc1C	-0.23%	0.73%	-1.73%
Cc1nc2ccccn2c1C1(O)C(=O)Nc2c(Cl)cc(Cl)cc21 (stereo not given)	5.72%	4.95%	2.71%
CC(=O)Nc1cccc(C(=O)Nc2cccc(-c3cccc(-c4nc5ccccc5[nH]4)c3)c2)c1	16.4%	15.5%	17.4%
COc1cccc(CNC(=O)c2cnc(N3CCN(c4ccncc4)CC3)c(Cl)c2)c1	18%	23.8%	10.9%

Compound	inhibition [1]	inhibition [2]	inhibition [3]
Oc1c(C(Nc2ccccn2)c2ccc(Cl)cc2Cl)ccc2cccnc12 (stereo not given)	3.22%	5.81%	0.74%
CCCCCCCCN1CCN(CCCCCCNc2c3ccccc3nc3ccccc23)CC1	55.5%	28.6%	61.1%
Cc1ccc(Cn2ncc(NC3CCNCC3)c(Cl)c2=O)cc1NC(=O)Nc1ccc(-c2ccccc2)cc1	5.14%	9.28%	5.29%
Cc1cc(CNCCCCCNCc2cccc([N+](=O)[O-])c2)ccc1O	1.94%	1.39%	1.29%
Cc1nn(C)c(C)c1CN(Cc1nc(-c2cccc(Oc3ccccc3)c2)oc1C)C1CC1	4.08%	4.11%	5.34%
NC1CCN(c2nc(NCCc3ccc(O)cc3)nc(NCc3ccccc3-c3ccc(C(F)(F)F)cc3)n2)CC1	4.18%	3.01%	2.19%
CN(CCN)Cc1cccc(-c2ccc(-c3nc4cc(C(F)(F)F)ccc4[nH]3)s2)c1	10.8%	11.3%	8.17%
O=C(NCC1CCC(CNCCCc2ccccc2)CC1)c1cc(Cl)cc(Cl)c1 (stereo not given)	1.46%	0.53%	1.72%
COc1cccc(Cc2c(C)nc3nc(N)nc(N)c3c2C)c1	-0.08%	1.04%	-0.24%
O=C(Cc1c[nH]cn1)Nc1ccc(-c2cccc(-c3nc4cc(F)ccc4[nH]3)c2)cc1	1.49%	4.07%	2.01%
C[C@@H]1CC[C@H](NC(=O)[C@H](CC2CCCC2)NC(=O)N2CCNCC2)C(=O)CN1S(=O)(=O)c1ccccn1	1.44%	0.17%	-0.32%
COc1ccc2ncc(F)c(CCN3C[C@H](CNCc4cc(F)c5c(c4)NC(=O)CO5)[C@H](O)C3)c2n1	3.52%	4.83%	0.92%
CCCN1CCN(CCCNc2c3ccccc3nc3ccccc23)CC1	73.1%	78.2%	65.1%
Cc1ccc(Nc2nc(C)cc(N3CCN(c4ccccc4)CC3)n2)cc1	5.18%	5.92%	2.13%
Cn1cccc1CCNCc1ccc(-c2cccc(-c3nc4cc(F)ccc4[nH]3)c2)cc1	3.65%	3.24%	3.01%
CN(C)CCOc1cc(NC(=O)Nc2cccc([N+](=O)[O-])c2)ccc1I	13%	14.6%	15.7%
Cc1ccc(S(=O)(=O)NC2=NC(=N)N(OCc3ccc(Cl)c(Cl)c3)C(C)(C)N2)cc1	12.6%	13.6%	13.9%
Cc1cccc2nc(-c3ccc(-c4cccc(CN5CCC(C(N)=O)CC5)c4)s3)[nH]c12	-1.68%	2.17%	1.29%
Oc1cccc(Nc2nc(NCc3ccccc3)c3ccccc3n2)c1	22.9%	19.9%	11.8%
c1cc(CNC2Cc3ccccc3C2)cc(-c2cnc(N3CCNCC3)nc2)c1	0.76%	2.77%	1.2%
COc1ccc(-c2cccc(NC(=O)c3ccc(F)cc3)c2)cc1CNC(C)C	1.85%	3.31%	3.19%
Cc1cc(Nc2c(C(N)=O)cnc3cc(-c4ccoc4)ccc23)ccc1N1CCN(C)CC1	-1.39%	-0.31%	-0.69%
COc1ccc2nccc([C@@H](O)CN3CCC(NCc4ccc5c(c4)NC(=O)CO5)CC3)c2c1	1.26%	1.94%	1.91%
COc1ccc2nc3cc(Cl)ccc3c(Nc3ccc(Sc4ccc(Nc5c6ccc(Cl)cc6nc6ccc(OC)cc56)cc4)cc3)c2c1	3.47%	4.48%	3.6%

Compound	inhibition [1]	inhibition [2]	inhibition [3]
O=c1nc(C=Cc2ccc(Br)cc2)oc2ccccc12	3.24%	2.44%	3.63%
Cc1cnc(C(=O)Nc2cccc(-c3ccc(-c4nc5cc(C(F)(F)F)ccc5[nH]4)s3)c2)cn1	8.07%	5.21%	6.71%
CCOC(=O)c1cn(CC)c2cc(N(C)CCc3ccc(OC)c(OC)c3)c(F)cc2c1=O	2.15%	1.21%	1.68%
O=C(NC1CC1)c1cnc(N2CCN(Cc3ccc(Cl)cc3)CC2)c(Cl)c1	5.43%	1.16%	-5.97%
O=C(NCCN1CCOCC1)c1ccc(O)c(-c2cccc(C(F)(F)F)c2)c1	0.48%	1.53%	2.43%
CCOC(=O)COc1cccc(CNc2ccc3nc(N)nc(N)c3c2)c1	2.95%	1.84%	1.48%
Cc1cccc2nc(-c3ccc(-c4cccc(CN5CCC(CCN6CCCCC6)CC5)c4)s3)[nH]c12	-0.21%	0.87%	-3.24%
CCN1CCN(Cc2ccc(NC(=O)c3cc4ccc5cccnc5c4[nH]3)cc2)CC1	17.2%	15.9%	11.4%
COc1ccc2nccc([C@@H](O)CN3CCC(NC(=O)Cc4ccc(Br)c5ccccc45)CC3)c2c1	3.72%	3.24%	1.16%
O=S(=O)(c1cccc(Br)c1)N1CCCCC(c2ccc(C(F)(F)F)cc2)=N1	1.84%	3.68%	2.2%
Cc1cccc2nc(-c3ccc(-c4cccc(NC(=O)NCc5ccccc5)c4)cc3)[nH]c12	0.35%	1.64%	1.98%
COc1cc(NCCCNCc2cn(Cc3cc(Br)cc(Br)c3)c3ccccc23)nc2ccccc12	4.87%	1.54%	2.54%
Cc1cc(N[C@@H](Cc2ccccc2)C(=O)NC2CCCC2)nc(NCCc2cccs2)n1	1.27%	2.88%	1.56%
CCc1cn2c3c(cc(C(=O)N[C@@H](Cc4cccc(Cl)c4)[C@H](O)CNC4CC4)cc13)N(C)S(=O)(=O)CC2	-0.47%	-1.46%	-2.88%
Cc1ccc2nc3c(cc(C(=O)NCCc4ccccc4)c(=N)n3CCCOC(C)C)c(=O)n2c1	-0.01%	0.31%	-1.76%
CCCNCc1ccc(-c2ccc(CN(Cc3cnc(C)cn3)C(=O)CC#N)cc2)nc1	1.8%	1.17%	-1.49%
Cc1cc(=NN=Cc2ccc(Cl)cc2)c2cc(F)ccc2[nH]1	-0.08%	0.68%	-0.34%
CN(C)CCN(C)Cc1ccc(-c2cccc(-c3nc4ccccc4[nH]3)c2)cc1	-0.63%	1.04%	0%
COc1cccc(C2CCN(CCN3CCC(NC(=O)c4ccc(-c5ccc(C(F)(F)F)cc5)cc4)CC3)CC2)c1	4.19%	5.8%	6.6%
CC(C)(C)NS(=O)(=O)c1cc(C(=O)N2CCC(CCN3CCC(O)(c4cccc(C(F)(F)F)c4)CC3)(c3cccc(F)c3)CC2)c(Cl)cc1F	1.73%	1.52%	-0.37%
O=C(NCCCCN1CCC(c2ccc3c(c2OCc2ccccn2)CCCC3)CC1)c1ccc(NC(=O)c2ccc(Cl)cc2)cc1	2.21%	0.31%	2.55%
O=C(CN1CCN(S(=O)(=O)C=Cc2ccccc2)CC1)Nc1cc(C(F)(F)F)ccc1Cl	9.54%	7.6%	8.72%
